In all, about 5,500 compounds went through this assay and about 2,000 (36%) were called active. Not shown: some 18% with an inconclusive outcome. No stated cut-off is given here; in the data, active means normalized growth mostly below about 0.91 (no sharp cut-off); inconclusive means no clear call, values can overlap the other calls; inactive means mostly above about 0.92. The list shows a part of the results.
Test: chemical genetic growth profiling, strain panel (AID 1159580);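 further: tested at 20 µM; growth read once vehicle control cultures reached saturation at 30 °C; 1 = growth at the plate median or of vehicle wells; lower values mean less growth of the strain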
Conditions: growth OD
[1] = S. cerevisiae deletion strains, locus YAL013W, strain DEP1, hits give low values
[2] = S. cerevisiae deletion strains, locus YDR150W, strain NUM1, hits give low values
[3] = S. cerevisiae deletion strains, locus YGR078C, strain PAC10, hits give low values
[4] = S. cerevisiae deletion strains, locus YJR075W, strain HOC1, hits give low values
[5] = S. cerevisiae deletion strains, locus YNL153C, strain GIM3, hits give low values
[6] = S. cerevisiae deletion strains, locus YPL055C, strain LGE1, hits give low values
[7] = S. cerevisiae deletion strains, locus YPL241C, strain CIN2, hits give low values
[8] = S. cerevisiae deletion strains, locus YDL101C, strain DUN1, hits give low values
[9] = S. cerevisiae deletion strains, locus YHR030C, strain SLT2, hits give low values

Measured: normalized growth

CCCN(CCC)C1CCc2cccc(O)c2C1 (centres undefined)
inactive: [1] 1 | S. cerevisiae deletion strains, locus YAL040C, strain CLN3, hits give low values 0.984 | S. cerevisiae deletion strains, locus YCL061C, strain MRC1 (second series), hits give low values 1 | [2] 0.998 | S. cerevisiae deletion strains, locus YDR363W, strain ESC2, hits give low values 1.01 | S. cerevisiae deletion strains, locus YER002W, strain NOP16, hits give low values 1 | [3] 1.01 | [4] 0.995 | S. cerevisiae deletion strains, locus YNL128W, strain TEP1, hits give low values 1 | [5] 1.1 | S. cerevisiae deletion strains, locus YNL175C, strain NOP13, hits give low values 1.01 | S. cerevisiae deletion strains, locus YNL197C, strain WHI3, hits give low values 1.01 | S. cerevisiae deletion strains, locus YNL224C, strain SQS1, hits give low values 1.02 | S. cerevisiae deletion strains, locus YOR083W, strain WHI5 (second series), hits give low values 1.01 | [6] 1 | [7] 1

Cc1ccc(NNC(=O)c2c(C)noc2C)cc1Cl
inactive: S. cerevisiae deletion strains, locus YAR019C, strain CDC15, hits give low values 0.977 | S. cerevisiae deletion strains, locus YBL105C, strain PKC1, hits give low values 0.972 | S. cerevisiae deletion strains, locus YBR135W, strain CKS1, hits give low values 0.982 | S. cerevisiae deletion strains, locus YBR136W, strain MEC1, hits give low values 0.975 | S. cerevisiae deletion strains, locus YBR160W, strain CDC28, hits give low values 0.982 | S. cerevisiae deletion strains, locus YDL017W, strain CDC7, hits give low values 0.979 | S. cerevisiae deletion strains, locus YDL028C, strain MPS1, hits give low values 0.986 | [8] 0.976 | S. cerevisiae deletion strains, locus YDL108W, strain KIN28, hits give low values 0.981 | S. cerevisiae deletion strains, locus YDL132W, strain cdc53, hits give low values 0.987 | S. cerevisiae deletion strains, locus YDL214C, strain PRR2, hits give low values 0.939 | S. cerevisiae deletion strains, locus YDR052C, strain DBF4, hits give low values 0.988 | S. cerevisiae deletion strains, locus YDR054C, strain cdc34, hits give low values 0.993 | S. cerevisiae deletion strains, locus YDR226W, strain ADK1, hits give low values 0.978 | S. cerevisiae deletion strains, locus YDR477W, strain SNF1, hits give low values 0.946 | S. cerevisiae deletion strains, locus YER123W, strain YCK3, hits give low values 0.857 | S. cerevisiae deletion strains, locus YER133W, strain GLC7, hits give low values 0.947 | S. cerevisiae deletion strains, locus YFL009W, strain cdc4, hits give low values 0.986 | S. cerevisiae deletion strains, locus YFL029C, strain CAK1, hits give low values 0.984 | S. cerevisiae deletion strains, locus YFR003C, strain YPI1, hits give low values 0.983 | S. cerevisiae deletion strains, locus YFR019W, strain FAB1, hits give low values 0.903 | S. cerevisiae deletion strains, locus YFR028C, strain CDC14, hits give low values 0.992 | S. cerevisiae deletion strains, locus YGR040W, strain KSS1, hits give low values 0.925 | S. cerevisiae deletion strains, locus YGR052W, strain FMP48, hits give low values 0.987 | S. cerevisiae deletion strains, locus YGR092W, strain DBF2, hits give low values 0.833 | [9] 0.865 | S. cerevisiae deletion strains, locus YHR079C, strain IRE1, hits give low values 0.964 | S. cerevisiae deletion strains, locus YHR082C, strain KSP1, hits give low values 1.02 | S. cerevisiae deletion strains, locus YHR205W, strain SCH9, hits give low values 0.926 | S. cerevisiae deletion strains, locus YIL147C, strain SLN1, hits give low values 0.983 | S. cerevisiae deletion strains, locus YJL095W, strain BCK1, hits give low values 0.929 | S. cerevisiae deletion strains, locus YJL128C, strain PBS2, hits give low values 0.979 | S. cerevisiae deletion strains, locus YJL157C, strain FAR1, hits give low values 0.923 | S. cerevisiae deletion strains, locus YJR016C, strain ILV3, hits give low values 0.981 | S. cerevisiae deletion strains, locus YJR066W, strain TOR1 (second series), hits give low values 0.909 | S. cerevisiae deletion strains, locus YJR066W, strain TOR1, hits give low values 0.983 | S. cerevisiae deletion strains, locus YKL048C, strain ELM1, hits give low values 0.916 | S. cerevisiae deletion strains, locus YKL067W, strain YNK1, hits give low values 0.935 | S. cerevisiae deletion strains, locus YKL101W, strain HSL1, hits give low values 0.943 | S. cerevisiae deletion strains, locus YKL193C, strain SDS22, hits give low values 0.985 | S. cerevisiae deletion strains, locus YKL203C, strain TOR2, hits give low values 1 | S. cerevisiae deletion strains, locus YLR113W, strain HOG1, hits give low values 0.868 | S. cerevisiae deletion strains, locus YLR133W, strain CKI1, hits give low values 0.943 | S. cerevisiae deletion strains, locus YLR403W, strain SFP1, hits give low values 0.92 | S. cerevisiae deletion strains, locus YML070W, strain DAK1, hits give low values 0.906 | S. cerevisiae deletion strains, locus YMR001C, strain CDC5, hits give low values 0.984 | S. cerevisiae deletion strains, locus YMR205C, strain PFK2 (second series), hits give low values 0.955 | S. cerevisiae deletion strains, locus YMR277W, strain FCP1, hits give low values 0.986 | S. cerevisiae deletion strains, locus YNL006W, strain LST8, hits give low values 0.99 | S. cerevisiae deletion strains, locus YNL020C, strain ARK1, hits give low values 0.948 | S. cerevisiae deletion strains, locus YNL161W, strain CBK1, hits give low values 0.98 | S. cerevisiae deletion strains, locus YNL183C, strain NPR1, hits give low values 0.98 | S. cerevisiae deletion strains, locus YNL207W, strain RIO2, hits give low values 0.992 | S. cerevisiae deletion strains, locus YNL222W, strain SSU72, hits give low values 0.982 | S. cerevisiae deletion strains, locus YNL307C, strain MCK1 (second series), hits give low values 0.881 | S. cerevisiae deletion strains, locus YOL078W, strain AVO1, hits give low values 0.98 | S. cerevisiae deletion strains, locus YOL136C, strain PFK27, hits give low values 0.922 | S. cerevisiae deletion strains, locus YOR061W, strain CKA2, hits give low values 0.917 | S. cerevisiae deletion strains, locus YOR119C, strain RIO1, hits give low values 0.976 | S. cerevisiae deletion strains, locus YOR231W, strain MKK1, hits give low values 0.917 | S. cerevisiae deletion strains, locus YOR329C, strain SCD5, hits give low values 0.986 | S. cerevisiae deletion strains, locus YPL031C, strain PHO85, hits give low values 0.944 | S. cerevisiae deletion strains, locus YPL153C, strain RAD53, hits give low values 0.922 | S. cerevisiae deletion strains, locus YPL204W, strain HRR25, hits give low values 0.956 | S. cerevisiae deletion strains, locus YPL209C, strain IPL1, hits give low values 0.973 | S. cerevisiae deletion strains, locus YPL256C, strain CLN2, hits give low values 0.903 | S. cerevisiae deletion strains, locus YPR025C, strain CCL1, hits give low values 0.981 | S. cerevisiae deletion strains, locus YPR106W, strain ISR1, hits give low values 0.981 | S. cerevisiae deletion strains, locus YPR111W, strain DBF20, hits give low values 0.961 | S. cerevisiae deletion strains, strain NNK1, hits give low values 0.975 | S. cerevisiae deletion strains, strain TSCII, hits give low values 0.98

COC(=O)c1c(-c2c(Cl)cccc2Cl)noc1NC(=O)NN1CCCCC1
inactive: [1] 1.02 | S. cerevisiae deletion strains, locus YBR229C, strain ROT2, hits give low values 1.02 | S. cerevisiae deletion strains, locus YCL061C, strain MRC1, hits give low values 1.01 | [8] 1.01 | S. cerevisiae deletion strains, locus YDL134C, strain PPH21, hits give low values 0.993 | [2] 0.993 | S. cerevisiae deletion strains, locus YEL061C, strain CIN8, hits give low values 1 | [3] 1.03 | S. cerevisiae deletion strains, locus YGR229C, strain SMI1, hits give low values 1 | [9] 0.973 | S. cerevisiae deletion strains, locus YHR087W, strain rtc3, hits give low values 1.03 | S. cerevisiae deletion strains, locus YJL187C, strain SWE1, hits give low values 1.01 | S. cerevisiae deletion strains, locus YJR043C, strain POL32, hits give low values 1.01 | [4] 1.02 | S. cerevisiae deletion strains, locus YKL190W, strain CNB1, hits give low values 1 | S. cerevisiae deletion strains, locus YLR039C, strain RIC1, hits give low values 0.963 | S. cerevisiae deletion strains, locus YLR058C, strain SHM2 (second series), hits give low values 1.01 | S. cerevisiae deletion strains, locus YLR085C, strain ARP6, hits give low values 0.992 | S. cerevisiae deletion strains, locus YLR262C, strain YPT6, hits give low values 0.977 | S. cerevisiae deletion strains, locus YML094W, strain GIM5, hits give low values 1.04 | S. cerevisiae deletion strains, locus YMR219W, strain ESC1, hits give low values 1.01 | S. cerevisiae deletion strains, locus YMR263W, strain SAP30, hits give low values 1 | S. cerevisiae deletion strains, locus YMR307W, strain GAS1, hits give low values 1 | [5] 1.01 | S. cerevisiae deletion strains, locus YNL298W, strain CLA4 (second series), hits give low values 1 | S. cerevisiae deletion strains, locus YNL322C, strain KRE1, hits give low values 1.01 | S. cerevisiae deletion strains, locus YNR030W, strain Alg12, hits give low values 0.987 | S. cerevisiae deletion strains, locus YOL006C, strain TOP1, hits give low values 1.05 | [6] 1.01 | [7] 0.911 | S. cerevisiae deletion strains, locus YPR135W, strain CTF4, hits give low values 0.969 | S. cerevisiae strains, strain wild type, hits give low values 0.999

Reference: PubChem BioAssay AID1159580 (chemical genetic matrix, 2015)
